Reference: PubChem BioAssay (NCATS)
Values without a mark were called inactive. Inconclusive results are not listed. A call without a number means that no potency is given here. The source made the active and inactive calls. Calls follow the shape of the dose curve; as a rule, active = well fitted curve in the direction sought with a large enough effect; inconclusive = small, poorly fitted or top-dose-only effect, or another doubt; inactive = no such curve, though single readings can be large; an effect the other way counts as inactive or inconclusive.

Assays:
[1] = target: Cytochrome P450 3A4 (Homo sapiens) (UniProt P08684); assay: qHTS Assay for Inhibitors and Substrates of Cytochrome P450 3A4 (AID 884); conditions: recombinant CYP3A4, Luciferin-PPXE luminescence; series mostly up to 57.1 µM; also: nearly all actives have a fitted effect of over 50% in size; also: potency is read from the fitted curve at half-maximal effect
Cytochrome P450 3A4 (Homo sapiens), sequence (P08684 whole entry, looked up): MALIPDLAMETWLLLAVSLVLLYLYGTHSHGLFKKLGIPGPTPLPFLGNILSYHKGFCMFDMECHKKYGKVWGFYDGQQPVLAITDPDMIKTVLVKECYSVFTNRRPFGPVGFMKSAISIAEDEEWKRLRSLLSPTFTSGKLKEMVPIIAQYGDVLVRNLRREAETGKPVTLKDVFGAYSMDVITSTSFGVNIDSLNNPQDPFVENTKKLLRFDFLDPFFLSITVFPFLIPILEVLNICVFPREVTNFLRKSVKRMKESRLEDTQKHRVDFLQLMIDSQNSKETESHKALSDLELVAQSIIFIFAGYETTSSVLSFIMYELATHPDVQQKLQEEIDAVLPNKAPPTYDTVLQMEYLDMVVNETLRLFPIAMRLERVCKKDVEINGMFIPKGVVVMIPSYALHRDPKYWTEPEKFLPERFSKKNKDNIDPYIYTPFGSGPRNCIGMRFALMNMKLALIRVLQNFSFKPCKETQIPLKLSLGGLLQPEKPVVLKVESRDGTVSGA
Outline: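 20 nM human CYP3A4 with 25 uM Luciferin-PPXE (at KM) in 200 mM KPO4, preincubated 10 min with compound; NADPH regeneration started a 60 min RT reaction. Luciferin detected by luminescence, normalized to 57 uM ketoconazole as full inhibition.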

[2] = target: Cytochrome P450 2C9 (Homo sapiens) (UniProt P11712); assay: qHTS Assay for Inhibitors and Substrates of Cytochrome P450 2C9 (AID 883); conditions: recombinant CYP2C9, luciferin-H luminescence, 60 min; series mostly up to 11.4 µM; also: nearly all actives have a fitted effect of over 60% in size; also: potency is read from the fitted curve at half-maximal effect
Cytochrome P450 2C9 (Homo sapiens), sequence (P11712 whole entry, looked up): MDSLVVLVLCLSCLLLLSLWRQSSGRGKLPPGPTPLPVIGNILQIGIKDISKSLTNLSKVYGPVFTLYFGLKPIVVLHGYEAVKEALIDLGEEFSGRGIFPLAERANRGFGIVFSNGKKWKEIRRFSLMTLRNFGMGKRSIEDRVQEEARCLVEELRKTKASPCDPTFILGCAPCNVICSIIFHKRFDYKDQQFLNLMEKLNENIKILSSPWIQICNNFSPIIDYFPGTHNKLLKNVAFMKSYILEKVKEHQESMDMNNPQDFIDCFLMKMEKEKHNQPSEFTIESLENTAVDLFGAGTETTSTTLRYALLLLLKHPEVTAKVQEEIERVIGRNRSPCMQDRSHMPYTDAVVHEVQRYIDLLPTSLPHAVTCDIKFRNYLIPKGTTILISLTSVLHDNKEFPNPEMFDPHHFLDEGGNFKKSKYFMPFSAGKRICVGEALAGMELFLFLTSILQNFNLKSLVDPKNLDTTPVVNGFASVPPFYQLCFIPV
Outline: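 Luminescent read-out of deoxyluciferin hydroxylation, normalized to 57uM sulphaphenazole (AC100). Reaction: 10nM enzyme, 100uM Luciferin-H (equal to KM), 25mM KPO4, 10 min compound preincubation, then 60 min with NADPH regeneration, both at 37C.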

[3] = target: Cytochrome P450 3A4 (Homo sapiens) (UniProt P08684); assay: qHTS Assay for Activators of Cytochrome P450 3A4 (AID 885); conditions: recombinant CYP3A4, Luciferin-PPXE luminescence, 60 min; series mostly up to 57.1 µM; also: nearly all actives have a fitted effect of over 65% in size
Outline: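 Steps: enzyme/substrate mix dispensed; compound added, 10 min RT; NADPH regeneration solution added, 60 min RT; luciferin detection buffer stops reaction; 20 min later luminescence measured.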

[4] = target: Cytochrome P450 2C19 (Homo sapiens) (UniProt P33261); assay: qHTS Assay for Inhibitors and Substrates of Cytochrome P450 2C19 (AID 899); conditions: recombinant CYP2C19, luciferin-H EGE luminescence; series mostly up to 11.4 µM; also: potency is read from the fitted curve at half-maximal effect; nearly all actives have a fitted effect of over 60% in size
Cytochrome P450 2C19 (Homo sapiens), sequence (P33261 whole entry, looked up): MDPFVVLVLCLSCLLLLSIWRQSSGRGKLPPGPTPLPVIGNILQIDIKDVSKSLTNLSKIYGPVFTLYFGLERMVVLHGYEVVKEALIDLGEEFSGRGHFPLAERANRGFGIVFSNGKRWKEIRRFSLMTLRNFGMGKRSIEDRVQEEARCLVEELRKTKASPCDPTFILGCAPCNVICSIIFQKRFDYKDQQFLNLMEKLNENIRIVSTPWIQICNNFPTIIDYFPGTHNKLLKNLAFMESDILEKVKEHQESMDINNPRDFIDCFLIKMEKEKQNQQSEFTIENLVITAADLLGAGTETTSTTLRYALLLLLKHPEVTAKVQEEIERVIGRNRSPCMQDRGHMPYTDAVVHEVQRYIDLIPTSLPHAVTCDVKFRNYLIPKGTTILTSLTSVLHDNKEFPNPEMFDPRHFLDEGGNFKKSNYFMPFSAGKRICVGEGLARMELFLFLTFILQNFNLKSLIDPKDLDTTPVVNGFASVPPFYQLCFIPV
Outline: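 Luminescence readout of luciferin formed from 10uM Luciferin-H EGE (KM level) by 5 nM CYP2C19 in 50mM KPO4. 60 min NADPH-driven reaction at 37C after 10 min compound preincubation; data scaled to 57uM ketoconazole inhibition.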

Question: Which Potency [1] does the source give for OB(O)c1ccc(Cl)s1 here?
Answer: The Potency was “inactive”.

Question: How did the Potency [1] turn out when COC(=O)c1ccc(C23CC4(C2)[C@H](CN(Cc2ccc(C(F)(F)F)cc2)[C@@H]4c2ccccc2)C3c2ccc(C(F)(F)F)cc2)cc1 (stereo partly drawn) was run?
Answer: The Potency was “inactive”.

Question: With FC(F)(F)c1cccc(-c2noc(-c3cc(-c4ccccc4)c(C(F)(F)F)s3)n2)c1 as the molecule, how does the Potency [1] read?
Answer: Its Potency is “inactive”.

Question: With Cc1csc(B(O)O)c1 as the molecule, how does the Potency [1] read?
Answer: Its Potency is “inactive”.

Question: COC(=O)[C@@H]1C[C@@]2(O)[C@H](O)[C@H](O)[C@H](O)C[C@H]2N1Cc1ccc(C)s1 was tested. Which Potency [1] did it give?
Answer: The Potency was “inactive”.

Question: For COC(=O)[C@@H]1C[C@@]2(O)[C@H](O)[C@H](O)[C@H](O)C[C@H]2N1Cc1ccc(C(C)(C)C)cc1, which Potency [1] is on record?
Answer: Its Potency is “inactive”.

Question: Which Potency [1] does the source give for COC(=O)[C@@H]1C[C@@H]2CC[C@@H](O)C[C@@H]2N1Cc1ccc(Cl)cc1 here?
Answer: The Potency was 15.8 µM (active).

Question: Which Potency [1] does the source give for CC(C)Cn1c(N)c(C(=O)COC(=O)c2cc(-c3ccccc3)nc3ccccc23)c(=O)n(C)c1=O here?
Answer: Its Potency is “inactive”.

Question: With O=C(O)c1ccc(B(O)O)cc1 as the molecule, how does the Potency [1] read?
Answer: Its Potency is “inactive”.

Question: What does the source list for C=CCOCC/C=C1/c2ccccc2C(OC)C1C (stereo not drawn)?
Answer: Potency [2]: inactive; activity change, positive = activation [3]: -43.5% [at 11.4 µM]; Potency [4]: 3.98 µM (active)

Question: Which results are given for COC(=O)[C@@H]1CC[C@H](C)[C@@H](c2ccc(C)cc2)N1C(=O)c1ccc(/C=N\OC[C@@H](O)[C@H]2O[C@H]3OC(C)(C)O[C@H]3[C@@H]2O)cc1?
Answer: Potency [2]: 2.51 µM (active); activity change, positive = activation [3]: -58.3% [at 11.4 µM]; Potency [4]: 0.631 µM (active)

Question: For CC12C=C(/C=C/c3ccccc3)C(C)(C1)C(c1ccccc1)CC2=O (stereo not drawn), which Potency [2] is on record?
Answer: The Potency was “inactive”.

Question: What about the activity change, positive = activation [3] of the same molecule?
Answer: The activity change, positive = activation was -52.8% [at 11.4 µM].

Question: What about the Potency [4] of the same molecule?
Answer: The Potency was 0.794 µM (active).
